Assay results from PubChem BioAssay (NCI).
About 83,000 compounds went through this panel and 20% of them were active in at least one assay; those are over-represented in the sample as a whole.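 Method: cells in 96-well plates; compound added at one concentration; 48 h incubation; percent growth measured; values under 10 scored active.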 Values without a mark were called inactive. Calls of active or inactive are those of the source.

Tests used:
Test in all cases: NCI-60 one-dose screen, 48 h (100 = growth as untreated, 0 = no growth, -100 = all killed)
Details in all cases: 10 µM unless noted
HT29 colon = test system: HT29 colon
SNB-75 CNS = test system: SNB-75 CNS
SNB-19 CNS = test system: SNB-19 CNS
U251 CNS = test system: U251 CNS
PC-3 prostate = test system: PC-3 prostate
UACC-62 melanoma = test system: UACC-62 melanoma
LOX IMVI melanoma = test system: LOX IMVI melanoma
SK-MEL-28 melanoma = test system: SK-MEL-28 melanoma
SK-MEL-2 melanoma = test system: SK-MEL-2 melanoma
SK-MEL-5 melanoma = test system: SK-MEL-5 melanoma

| Compound | growth (HT29 colon) | growth (SNB-75 CNS) | growth (SNB-19 CNS) | growth (U251 CNS) | growth (PC-3 prostate) [%] | growth (UACC-62 melanoma) | growth (LOX IMVI melanoma) | growth (SK-MEL-28 melanoma) | growth (SK-MEL-2 melanoma) | growth (SK-MEL-5 melanoma) |
| --- | --- | --- | --- | --- | --- | --- | --- | --- | --- | --- |
| CC12CCCCC1C(C(N)=O)C(=O)O2 (stereo unspecified) | 112% | 96.1% | 100% | 104% | 101 | 98.8% | 96.4% | 105% | 104% |  |
| O=[N+]([O-])c1ccc(Oc2cccc(C(F)(F)F)c2)c([N+](=O)[O-])c1 | -4.93% (active) | 92.2% | 74.5% | 18.3% | 88.9 | 34.1% | 8.07% (active) | 104% | 11.7% |  |
| C/C(=N/N=C(N)N)c1ccc(Cl)cc1 | 80.9% | 81.3% | 92.6% | 89.4% | 42.3 | 91.2% | 86.5% | 178% | -5.11% (active) |  |
| CCCCc1nc(Cl)c(CO)n1Cc1ccc(-c2ccccc2-c2nn[nH]n2)cc1 | 108% | 101% | 110% | 97.9% | 93.2 | 102% | 100% | 114% | 125% |  |
| CCn1c2c(c3ccccc31)SC1c3cccn3CCN1C2=S (stereo unspecified) | 90.2% | 79.6% | 95.8% | 93.8% | 89.1 | 81% | 96.8% | 110% | 89.9% |  |
| COc1ccc(/C=C2\COc3ccc(O)c(O)c3C2=O)cc1OC | 8.1% (active) | 42.1% | 22.4% | 5.85% (active) | 11.7 | -29.4% (active) | -68% (active) | 57.2% | 76% |  |
| COc1ccc(OC)c(/C=C/c2nc(=S)n(-c3ccc(Cl)cc3)[nH]2)c1 | 65.4% | 42.5% | 51.2% | 53.3% | 58.6 |  |  | 72.7% | 71.2% | 32.5% |
| CC[C@H](C)C(=O)O[C@H]1C[C@@H](C)C=C2C=C[C@H](C)[C@H](CC[C@@H]3C[C@@H](O)CC(=O)O3)[C@H]21 | 95.4% | 58.3% | 64.9% | 25.2% | 33.9 | 23.7% | 25.1% | 90.6% | 36.8% |  |
| CCC(c1ccccc1)c1noc(CCN(CC)CC)n1 (stereo unspecified) | 117% | 86.6% | 105% | 98.1% | 95.5 | 98.9% | 100% | 101% | 19.4% |  |
| COc1cccc(-c2nnc(N)o2)c1 | 100% | 106% | 102% | 97.8% |  | 99.5% | 94.7% | 104% | 107% | 99.3% |
| O=c1c(O)cccn1CCCNCCCN(CCCn1cccc(O)c1=O)CCCn1cccc(O)c1=O | 111% | 104% | 99.8% | 93.8% |  | 100% | 83.8% | 116% | 122% | 105% |
| CCC(C)CC(C)C(=O)c1c(O)ccn(OC)c1=O (stereo unspecified) | 124% | 88% | 78% | 60.6% |  | 92.3% | 32.4% | 77.6% | 102% | 84% |
| OCc1nnn(-c2ccccc2)c1CO | 103% | 94.8% | 115% | 104% |  | 101% | 100% | 128% | 113% | 107% |
| COc1ccc(C(=O)COc2cccc(/C=C3\Oc4ccc5ccccc5c4C3=O)c2)cc1 | 46.2% | 44.8% | 105% | 84% |  | 76.4% | -80.4% (active) | 116% | 59.1% | 78.6% |
| CC(=O)Oc1c(C)c(OC(C)=O)c2c(c1C(C)=O)OC1CC(=O)C(C(C)=O)=C(O)C21C (stereo unspecified) | 100% | 94.7% | 95.4% | 91.6% |  | 95.9% | 86.7% | 119% | 107% | 95.4% |
| C[n+]1c2ccccc2c(NC2CCNCC2)c2[nH]c3ccccc3c21 | 2.95% (active) | 7.49% (active) | -12.4% (active) | 1.08% (active) |  | -73.3% (active) | 13.2% | 10.6% | -46.4% (active) | 7.09% (active) |

| Compound | growth (HT29 colon) | growth (SNB-75 CNS) | growth (SNB-19 CNS) | growth (U251 CNS) | growth (PC-3 prostate) [%] | growth (UACC-62 melanoma) | growth (LOX IMVI melanoma) | growth (SK-MEL-28 melanoma) | growth (SK-MEL-2 melanoma) | growth (SK-MEL-5 melanoma) |
| --- | --- | --- | --- | --- | --- | --- | --- | --- | --- | --- |
| C[n+]1ccc(C#N)c2ccccc21 | 65.1% | 85.7% | 109% | 104% |  | 115% | 85.5% | 106% | 77.5% | 99.1% |
| CC(=O)c1cc(C(=O)c2ccc3c(c2)Sc2ccccc2N3)c2c(C)cc(C)cn12 | -15% (active) | -2.02% (active) | 36.5% | 14.6% |  | 23.1% | 16.6% | 40.4% | 26.3% | -36.5% (active) |
| O=C(Nc1ccc(Cl)cc1)c1cc2c(cc1O)[nH]c1ccccc12 | 1.2% (active) | 38.3% | 36.9% | 22.1% |  | 10.2% | 30.4% | 38.6% | 22.3% | 0.256% (active) |
| O=C1CC(C(F)(F)F)=NN1C(=O)c1nn(-c2ccc(Cl)cc2)cc1O | 110% | 74.6% | 87.7% | 64.9% |  | 96.4% | 62.6% | 115% | 96.9% | 88.4% |
| O=C(Oc1ccc[nH]c1=O)c1cccc(Cl)c1 | 97.4% | 53.2% | 85.8% | 92.7% |  | 95.3% | 90.8% | 127% | 108% | 99.8% |
| Cc1nn(-c2ccccc2)c2c1oc(=O)c1cc(Cl)ccc12 | 101% | 83.7% | 99.2% | 105% |  | 92.3% | 105% | 140% |  | 110% |
| Cc1ccccc1-c1cc(Cc2ccccc2O)c(=O)[nH]n1 | 139% | 106% | 123% | 103% |  | 95.3% | 100% | 131% |  | 94.8% |
| CC1=C(C(=O)Nc2ccccc2)C(c2ccc3c(c2)OCCO3)NC(=O)N1 (stereo unspecified) | 108% | 102% | 99.6% | 105% |  | 101% | 94.7% | 111% | 125% | 101% |
| CSC1=Nc2c(c(C)c(-c3ccccc3)n2CCCN2CCCCC2)C2=NC(=O)C[C@H](C)N12 | 21.4% | 50.3% | 20.2% | 11.8% |  | 53.7% | 42.3% | 43.2% | 62.8% | 9.86% (active) |
| COc1ccccc1[C@H]1c2[nH]c3ccccc3c2C[C@H]2C(=O)N(CCCCCCC(=O)NO)CC(=O)N12 | 23.4% | -6.11% (active) | 67.3% | 46.6% |  | 23.7% | 32.7% | 18.6% | 59.5% | 26.6% |
| COc1ccc(C2=NN(C(C)=O)C(c3cc(OC)c(OC)c(OC)c3)C2)cc1 (stereo unspecified) | 103% | 96.6% | 90.7% | 105% |  | 101% | 90.6% | 129% | 99% | 92.6% |
| CCOC(=O)C1=NN(c2ccc(Cl)cc2)C2C3N(c4ccc(Cl)cc4)N=C(C(=O)OCC)N3c3ccccc3N12 (stereo unspecified) | 93.3% | 91.1% | 118% | 114% |  | 101% | 113% | 108% | 102% | 92.7% |
| C[n+]1c2ccccc2c(Nc2ccc(N3CCCCC3)cc2)c2[nH]c3ccccc3c21 | -85% (active) | -94% (active) | -89.8% (active) | -98% (active) |  | -97.8% (active) | -86.2% (active) | -98.9% (active) | -97.9% (active) | -98.3% (active) |
| O=C1CCCN1C1CCN(Cc2cc3ccccc3[nH]c2=O)c2ccccc21 (stereo unspecified) | 92.9% | 79.3% | 96.8% | 96.1% |  | 85.5% | 90.4% | 103% | 96.1% | 86.1% |
| COc1ccc(-c2cc(C(=O)Nc3nc4cc(C)c(C)cc4s3)nc3cc(-c4ccccc4)nn23)cc1OC | 93.1% | 87.9% | 108% | 111% |  | 107% | 95.1% | 94.4% | 113% | 110% |
